TWEAK Fn14 block = inhibitors of TWEAK-Fn14 signaling, primary screen, luciferase reporter cells, uHTS; TWEAK-stimulated Fn14 reporter cells, luciferase luminescence, 8 h; inhibition, % at 10 µM; actives 2% (n = 360,000); AID 1159606, 2016; in the data active = inhibition above about 50%
C8 TRAIL sens = viability loss with TRAIL in NB7+C8 cells, primary screen, TRAIL sensitizer project, cell-based, ATPlite luminescence. inhibition (viability loss, TRAIL sensitization), % at 10 µM. actives 1% (n = 360,000);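 active = compounds causing at least 50% loss of cell viability in the single-dose screen, relative to plate controls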
Platelet DG rel = inhibitors of platelet dense granule secretion, primary screen, cell-based, MLPCN, human platelets. human platelet-rich plasma, SFLLRN dense granule ATP release, luminescence. actives 0.22% (n = 300,000). AID 1663, 2009. inhibition, %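 (compounds screened at 7.5 µM in platelet-rich plasma)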;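 active = mean replicate score, as percent of positive control, at or above 50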
TROY NFkB inh = inhibitors of TROY-driven NF-kB signaling, primary screen, Q293 LMP1-TROYcd cells, NF-kB luciferase, uHTS; actives 0.98% (n = 360,000); inhibition, % at 10 µM; AID 1347056, 2019; Q293 LMP1-TROYcd NF-kB luciferase reporter, 4 h;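 active = compounds whose plate-normalised and pattern-corrected inhibition of the luciferase reporter signal at the single screening dose is 50% or more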
HSP90 refold inh = HSP90 inhibitors, primary screen, cell lysate, luminescence; actives 0.91% (n = 290,000); Heat shock protein HSP 90 (rabbit reticulocyte lysate; luciferase refolding); inhibition, % at 5.6 µM; Rabbit reticulocyte lysate, luciferase refolding luminescence, 3 h;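 active = inhibition above the screen-wide mean plus 3 SD, computed separately per campaign, cut at about 16% in these data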;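 also: 0% = DMSO wells and 100% = 60 µM geldanamycin wells; inhibitors lower the luminescence because luciferase stays unfolded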
PPC-1+TRAIL kill = compounds killing PPC-1 cancer cells with TRAIL present, primary screen, TRAIL potentiator project, ATPLite luminescence, uHTS | cell killing (% activity), % at 4 µM or 5 µM | actives 0.41% (n = 220,000) | PPC-1 cells + TRAIL, ATPLite viability luminescence;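 active = cell killing above 50% in the first pass at 4 µM, then a duplicate retest at 5 µM averaging 50% or more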;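 also: plate controls were cells with TRAIL plus DMSO for no effect and medium-only wells lacking cells for full effect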
* marks the source's active call; other numbers are inactive results; / = no result shown; ! = repeats disagree. Hits are enriched below; roughly 3.5% of the tested compounds scored in any of these assays.

SMILES	TWEAK Fn14 block	C8 TRAIL sens	Platelet DG rel	TROY NFkB inh	HSP90 refold inh	PPC-1+TRAIL kill
CCN(CC)C(=O)c1nn(-c2ccccc2)c2c1C1CCC2(C)C1(C)C (centres undefined)	10.2	51.0*	-0.8	33.2	4.3	-2.8
C[C@H](NC(=O)[C@@H]1CCCN1C(=O)OC(C)(C)C)c1ccccc1	13.4	-3.5	/	-3.8	/	/
COc1cc(OC)cc(C(=O)NCC(=O)OCC(=O)Nc2ncc(Cl)cc2Cl)c1	-10.9	0.6	-24.8	1.2	0.4	25.0
O=C(c1cc(-c2ccccc2Cl)nc2ccc(Br)cc12)N1CCN(c2ccccn2)CC1	58.2*	40.7	-6.0	69.3*	8.8	/
COc1ccc(CNC(=O)CN(C(=O)c2snc(C(N)=O)c2N)c2ccccc2F)cc1	-5.4	-2.2	-7.6	3.9	4.1	/
CCCn1c(C)cc(C(=O)COC(=O)c2ccc[nH]c2=O)c1C	79.9*	54.2*	7.4	71.6*	1.7	14.6
CC1=C(C(=O)N(C(C)C)C(C)C)CC(CC(=O)NCCCCc2ccccc2)C(=O)N1Cc1ccc(F)cc1 (centres undefined)	22.0	4.5	/	4.4	/	/
C#CCN(C[C@@H]1[C@@H](OC(=O)NCCCCCC)[C@@H](OC(=O)NCCCCCC)Cn2c(=O)ccc(=O)n21)S(=O)(=O)c1ccc(C)cc1	106.5*	89.4*	/	88.0*	/	/
C/C=C/c1ccccc1OCc1ccc(C(=O)O)o1	-3.8	-3.9	4.6	-46.8	5.9	5.2
CCN(CC)c1ccc(/C=N/NC(=O)c2c(-c3ccccc3)noc2C)cc1	18.1	-0.5	8.8	52.8*	8.0	/
COc1ccccc1-c1cc2nc(-c3ccccc3)cc(N3CCN(C(=O)c4ccco4)CC3)n2n1	97.6*	75.3*	/	70.0*	/	/
COc1cccc(Nc2nnc(SCC(=O)N3CCOCC3)s2)c1	-11.4	8.8	-3.5	-20.5	-3.6	12.1
Cc1n[nH]c(=S)n1/N=C/c1ccc(-c2ccccc2[N+](=O)[O-])o1	-2.5	6.3	-43.7	-8.6	0.7	8.0
COc1ccc(Br)cc1/C=N/Nc1cccc(C(=O)O)c1	-64.2	-1.5	7.7	-42.2	3.7	7.2
CCOc1ccc(S(=O)(=O)N2CCOCC2)cc1NC(=O)Cc1c(F)cccc1Cl	-2.6	8.6	-2.0	2.5	/	/
COCCn1c(C)cc(C(=O)COC(=O)c2cccnc2SC)c1C	68.1*	40.4	/	68.9*	/	/
COc1ccc(Cc2c(-c3ccco3)nc3ccc(Br)cn23)c(C)c1	57.1*	-4.5	/	-7.1	/	/
O=S(=O)(c1ccc(N=C2NN=C(c3cc(F)ccc3F)CS2)cc1)N1CCOCC1	81.2*	26.6	/	36.7	-2.5	14.8
CCOc1ccc(/C=N/NC(=O)c2c(-c3ccccc3)noc2C)cc1	10.1	-3.5	-5.1	-4.7	-5.8	17.4
O=c1c(Cl)c(Cl)cnn1-c1ccccc1	91.1*	-13.4	-3.6	-1.1	-2.8	28.2
CCO[C@@H]1OC(C(=O)N2CCOCC2)=C[C@H](C(C)(C)C)[C@H]1CCCO	-4.4	-9.8	2.0	15.0	/	/
CC1(Cc2ccc3c(c2)OCO3)C(=O)Nc2ccc(-c3cccc(C(F)(F)F)c3)cc21 (centres undefined)	102.7*	7.5	/	6.2	/	/
CCOc1ccc(NC(=O)CN(C)C(=O)C(C)N2C(=O)c3ccccc3C2=O)cc1OCC (centres undefined)	1.4	1.0	/	2.9	/	/
CCCCCC(=O)N1C[C@H](O)[C@@H](n2cc(C3CC3)nn2)C[C@@H]1c1ccc(OC)cc1	-3.3	14.7	/	11.0	/	/
Cc1nn(CC(=O)Nc2cc(S(=O)(=O)N3CCOCC3)ccc2Cl)c(C)c1[N+](=O)[O-]	0.9	12.2	/	12.6	/	/
SMILES	TWEAK Fn14 block	C8 TRAIL sens	Platelet DG rel	TROY NFkB inh	HSP90 refold inh	PPC-1+TRAIL kill
COc1ccc(C2c3[nH]c4ccccc4c3CCN2Cc2cccn2-c2ncccn2)cc1C (centres undefined)	56.3*	14.6	4.9	71.2*	4.8	25.6
CC1CCC2(CC1)NC(=O)N(CC(=O)N1CC(C)CC(C)C1)C2=O (centres undefined)	0.7	-2.3	/	-1.7	/	/
Cc1ccc2nc(-c3ccc(S(=O)(=O)N4CCCCC4)cc3)cn2c1	30.0	18.5	-5.5	51.9*	3.5	13.0
COc1ccc(C(=O)N/N=C\c2coc3ccc(Cl)cc3c2=O)cc1	30.4	-14.3	1.5	11.3	3.7	/
CC1=C(SCc2ccccc2)C(=O)c2ccccc2C1=O	87.9*	51.5*	/	37.7	/	/
CC[C@H](CO)Nc1nc(Nc2cccc(Cl)c2)c2ncn(C(C)C)c2n1	70.7*	37.8	-3.5	60.8*	/	15.0
CCCc1nc2ccccc2c(C(=O)OCC(=O)Nc2cccc(S(=O)(=O)N3CCOCC3)c2)c1CC	60.7*	25.8	-1.5	41.9	3.1	2.8
CC1(C)CC(=O)C2=C(C1)N=C1c3ccccc3C(=O)C1C2c1ccc(Cl)cc1 (centres undefined)	66.5*	0.1	-14.6	26.2	-1.9	1.7
Cc1csc(NC(=O)c2oc3ccccc3c2C)n1	44.5	14.5	11.0	9.0	/	/
O=C(NCCN1CCCCC1)Nc1ccc(F)cc1	-3.4	3.2	-0.5	7.1	0.9	/
CNS(=O)(=O)c1cc(Cl)ccc1Sc1ccccc1C(=O)O	-12.3	-17.8	5.9	-23.7	-2.2	-1.0
Cc1c(Cl)cccc1NC(=O)c1cc(S(=O)(=O)N2CCOCC2)cn1C	-15.3	-34.0	-4.2	3.0	-4.0	/
O=C(c1ccco1)N1CCN(C(=O)c2[nH]c(C(F)(F)F)nc2-c2ccccc2)CC1	14.7	-4.1	/	-0.3	/	/
O=C(CSc1ccc(-c2cccnc2)nn1)Nc1ccc(F)cc1	-4.9	-2.1	-11.2	12.9	1.6	/
CC(C)Oc1ccc(C(=O)Nc2nnc(SCC(=O)N3CCOCC3)s2)cc1	50.3*	98.0*	7.5	-8.3	16.1*	93.6*
COc1cc2c(cc1OC)C1CCN3C(=O)CCC3N1CC2 (centres undefined)	8.0	-3.0	/	6.7	/	/
Cc1c(CCC(=O)N2CCC(C(=O)O)(c3ccccc3)CC2)c(=O)oc2cc3oc4c(c3cc12)CCCC4	87.4*	-15.3	-4.6	4.8	1.0	/
Cc1ccc(C)c(S(=O)(=O)Nc2cc(SCC(=O)O)c(O)c3ccccc23)c1	94.4*	43.4	/	59.2*	-2.9	11.9
O=C(c1cc(-c2ccc(Br)cc2)nc2ccccc12)N1CCN(c2ccccc2O)CC1	14.6	19.9	18.6	5.6	/	/
O=C(N/N=C/c1c[nH]c2ccccc12)c1ccc2c(c1)OCCO2	24.5	75.8*	2.2	-42.4	-2.1	44.4

Compound activity deposited in PubChem by several laboratories.
